# Only some compounds are listed: those with a hit (about 2.3% of all), similar ones and a draw of the others.
# Pf Dd2 inh = P. falciparum Dd2 growth inhibitors, primary screen, SYBR Green fluorescence, single dose replicates | 72 h; stronger effect = lower value | activity change, % at 10 µM | actives 2.3% (n = 94,000); in the data active means activity change below about -80%; inconclusive means no clear call, values can overlap the other calls
# C diff growth = C. difficile growth inhibitors, primary screen, HTS | AID 1259249, 2017 | growth activity, negative = inhibition, % at 16 µg/mL (by protocol) | actives 0.25% (n = 86,000) | Clostridium difficile clinical isolate growth, OD600, 24 h; stronger effect = lower value;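 active means mean growth activity at or below -80% and every replicate also at or below -80%; inconclusive means mean at or below -80% but some replicate above -80%; inactive means mean growth activity above -80%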
# A number is an active result; – = inactive; ? = inconclusive; · = no result given.
SMILES,Pf Dd2 inh,C diff growth
COc1ccc(S(=O)(=O)Nc2ccc3c(c2)C(=O)N([C@@H](C)CO)C[C@H](C)[C@H](CN(C)Cc2ccc(Cl)c(Cl)c2)OCCCC[C@@H](C)O3)cc1,–,·
C[C@@H]1CCCCO[C@H](CN(C)C(=O)Nc2ccc(C(F)(F)F)cc2)[C@H](C)CN([C@@H](C)CO)C(=O)c2cc(NS(=O)(=O)c3cccs3)ccc2O1,?,–
CN(C)C(=O)C[C@@H]1C[C@H]2c3cc(NC(=O)c4ccc5c(c4)OCO5)ccc3O[C@H]2[C@@H](CO)O1,–,–
CCCN(C)C[C@H]1Oc2cc(C#Cc3ccccc3OC)ccc2S(=O)(=O)N([C@@H](C)CO)C[C@H]1C,–,–
C[C@@H]1CN([C@@H](C)CO)C(=O)c2cccc(NC(=O)c3ccc(-c4nccs4)cc3)c2O[C@@H]1CN(C)Cc1ccc(C(=O)Nc2ccccc2N)cc1,-95,–
Cc1noc(C)c1S(=O)(=O)Nc1ccc2c(c1)C(=O)N([C@@H](C)CO)C[C@H](C)[C@@H](CN(C)S(=O)(=O)c1ccc(Cl)cc1)OCCCC[C@@H](C)O2,-84,–
CCCN(C)C[C@@H]1Oc2cc(C#Cc3ccccc3OC)ccc2S(=O)(=O)N([C@@H](C)CO)C[C@@H]1C,–,–
Cc1ccc(S(=O)(=O)Nc2ccc3c(c2)C(=O)N([C@@H](C)CO)C[C@@H](C)[C@H](CN(C)S(=O)(=O)c2ccc(Cl)cc2)OCCCC[C@@H](C)O3)cc1,–,–
Cc1noc(C)c1S(=O)(=O)Nc1ccc2c(c1)CC(=O)N([C@@H](C)CO)C[C@@H](C)[C@H](CN(C)S(=O)(=O)c1ccccc1)O2,–,–
COc1ccc(C#Cc2ccc3c(c2)[C@@H]2[C@@H](CCN2C(=O)C2CCC2)[C@@H](CO)N3)cc1,–,–
O=C(N[C@@H]1CC[C@H](CC(=O)N2CCCCC2)O[C@@H]1CO)c1ccc2c(c1)OCO2,–,–
COc1ccc2c3c([nH]c2c1)[C@@H](CO)NCC31CCN(C(=O)C2CCOCC2)CC1,-82.1,–
C[C@@H]1CN([C@@H](C)CO)C(=O)c2cccc(NC(=O)C3CCCCC3)c2O[C@H]1CN(C)Cc1ccc(C(F)(F)F)cc1,-83,–
Cc1ccc(S(=O)(=O)N(C)C[C@@H]2OCCCC[C@@H](C)Oc3ccc(NC(=O)Nc4ccc5c(c4)OCO5)cc3C(=O)N([C@H](C)CO)C[C@@H]2C)cc1,-82,·
COc1ccc(NC(=O)Nc2ccc3c(c2)C(=O)N([C@H](C)CO)C[C@@H](C)[C@@H](CN(C)S(=O)(=O)c2ccc(OC)cc2)OCCCC[C@H](C)O3)cc1,–,–
C[C@@H]1CN([C@@H](C)CO)C(=O)c2c(c3ccccc3n2C)-c2ccccc2CO[C@@H]1CN(C)C(=O)Nc1ccccc1,–,·
CNC(=O)C[C@H]1CC[C@@H]2[C@H](COC[C@H](O)CN2S(=O)(=O)c2ccccc2Cl)O1,–,–
C/C=C/c1ccc2c(c1)[C@H]1[C@H](CCN1S(=O)(=O)c1ccccc1)[C@H](CO)N2,–,–
C[C@@H]1CN([C@H](C)CO)C(=O)c2cc(NS(=O)(=O)c3ccccc3)ccc2O[C@H]1CN(C)C(=O)Nc1cccc2ccccc12,–,–
COc1ccccc1CN1[C@@H]2CNC[C@H]1C2c1ccc(-c2cccnc2)cc1 (stereo partly drawn),–,–
C[C@@H]1CN([C@@H](C)CO)C(=O)Cc2cc(NS(C)(=O)=O)ccc2O[C@@H]1CN(C)Cc1ccc(C(=O)Nc2ccccc2N)cc1,–,–
CCCN(C)C[C@@H]1OCCCC[C@@H](C)Oc2ccc(NS(=O)(=O)c3ccc(C)cc3)cc2C(=O)N([C@H](C)CO)C[C@H]1C,-89,–
COCC(=O)Nc1ccc2c(c1)C(=O)N(C)C[C@H](OC)[C@H](C)CN(Cc1cccc(F)c1)[C@@H](C)CO2,-82,·
COc1ccc2c3c(n(C)c2c1)[C@H](CO)NCC31CN(CC2CC2)C1,–,–
COc1ccc2c3c(n(C)c2c1)[C@H](CO)NCC31CCN(S(=O)(=O)c2cccc(C)c2)CC1,–,–
SMILES,Pf Dd2 inh,C diff growth
C/C=C/c1ccc([C@@H]2[C@@H](CO)N(c3nc(CC)cs3)[C@@H]2CNC(C)C)cc1,–,–
COc1ccc(NC(=O)N(C)C[C@H]2OCc3ccccc3-c3c(n(C)c4ccccc34)C(=O)N([C@H](C)CO)C[C@H]2C)c(OC)c1,–,–
C[C@@H]1CCCCO[C@H](CN(C)C(=O)Nc2ccc(C(F)(F)F)cc2)[C@H](C)CN([C@H](C)CO)C(=O)c2cc(NS(=O)(=O)c3cccs3)ccc2O1,-84.5,–
COc1ccc(S(=O)(=O)Nc2ccc3c(c2)C(=O)N([C@H](C)CO)C[C@@H](C)[C@@H](CN(C)C(=O)Nc2cccc4ccccc24)OCCCC[C@@H](C)O3)cc1,-86,·
C[C@@H]1CCCCO[C@H](CN(C)Cc2ccncc2)[C@@H](C)CN([C@@H](C)CO)C(=O)c2cc(NC(=O)C3CCCCC3)ccc2O1,-84.9,–
Cc1ccc(S(=O)(=O)Nc2ccc3c(c2)C(=O)N([C@H](C)CO)C[C@@H](C)[C@@H](CN(C)S(=O)(=O)c2ccc(Cl)cc2)OCCCC[C@@H](C)O3)cc1,-85,–
COc1ccc(NC(=O)N(C)C[C@H]2OCCCC[C@H](C)Oc3ccc(NC(=O)c4ccccc4)cc3C(=O)N([C@H](C)CO)C[C@H]2C)cc1,-95.1,–
CCC(=O)N(C)C[C@@H]1Oc2cc(-c3ccccc3OC)ccc2S(=O)(=O)N([C@@H](C)CO)C[C@@H]1C,–,–
C[C@@H]1CN([C@@H](C)CO)C(=O)c2c(c3ccccc3n2C)-c2ccccc2CO[C@@H]1CN(C)Cc1ccc2c(c1)OCO2,-83,–
C[C@H](CO)N1C[C@H](C)[C@H](CN(C)S(=O)(=O)c2ccc(F)cc2)Oc2c(NC(=O)CCCCCC(=O)Nc3ccccc3N)cccc2C1=O,-83,–
CO[C@@H]1CN(C)C(=O)c2ccc(NC(=O)c3ccccc3F)cc2OC[C@H](C)NC[C@@H]1C,–,·
CCC(=O)N1CC2(C1)[C@H](c1ccc(-c3cccc(OC)c3)cc1)[C@@H](CO)N2C(C)=O,–,–
COc1ccc2c3c(n(C)c2c1)[C@H](CO)NCC31CCN(Cc2cc(-c3ccccc3)on2)CC1,-91.2,–
COc1ccc2c3c([nH]c2c1)[C@@H](CO)N(C(=O)CN1CCOCC1)CC31CN(C(=O)NC(C)C)C1,–,–
COc1cccc(NC(=O)N2[C@@H]3CNC[C@H]2C3c2ccc(-c3ccccc3)cc2)c1 (stereo partly drawn),–,–
C[C@@H]1CN([C@H](C)CO)C(=O)c2cc(NS(=O)(=O)c3ccccc3)ccc2O[C@@H](C)CCCCO[C@@H]1CN(C)S(=O)(=O)c1ccc(Cl)cc1,–,–
C[C@@H]1CN([C@H](C)CO)C(=O)c2cc(NC(=O)CCC(F)(F)F)ccc2O[C@@H]1CN(C)Cc1ccc(C(F)(F)F)cc1,–,–
C[C@@H]1CN([C@@H](C)CO)C(=O)c2cc(NC(=O)Nc3ccccc3)ccc2O[C@@H]1CN(C)C(=O)Nc1ccc(C(F)(F)F)cc1,–,–
CO[C@@H]1CN(C)C(=O)c2ccc(NC(=O)c3ccc4c(c3)OCO4)cc2OC[C@@H](C)N(Cc2ccc3c(c2)OCO3)C[C@H]1C,-85,–

# Screening data from PubChem.
